System: Vero E6 infected with SARS-CoV-2
Test: inhibition of SARS-CoV-2 cytopathic effect; higher = more antiviral protection, active = above 15
Conditions: 48 h

| Structure (SMILES) | inhibition of SARS-CoV-2 cytopathic effect (1 nM) | inhibition of SARS-CoV-2 cytopathic effect (8.33 nM) | inhibition of SARS-CoV-2 cytopathic effect (100 nM) | inhibition of SARS-CoV-2 cytopathic effect (833.33 nM) | inhibition of SARS-CoV-2 cytopathic effect (10000 nM) |
| --- | --- | --- | --- | --- | --- |
| COc1cccc2c1C(=O)c1c(O)c3c(c(O)c1C2=O)C[C@@](O)(C(=O)CO)C[C@@H]3O[C@H]1C[C@H](N2CCO[C@H](OC)C2)[C@H](O)[C@H](C)O1 [nemorubicin] | 1.94% (inactive) | -5.08% (inactive) | -8.02% (inactive) | -7.55% (inactive) | -7.13% (inactive) |
| O=c1[nH]cc(F)c(=O)[nH]1 [5-fluorouracil] | 0.75% (inactive) | 1.63% (inactive) | 1.29% (inactive) | 0.37% (inactive) | 1.52% (inactive) |
| CCS(=O)(=O)c1ccc2oc(-c3ccc4ccccc4c3)nc2c1 [ezutromid] | 3.38% (inactive) | 0.67% (inactive) | -1.92% (inactive) | 2.64% (inactive) | 1.18% (inactive) |
| OC[C@@H](O)[C@@H](O)[C@H](O)[C@@H](O)CO [sorbitol] | 0.49% (inactive) | -0.64% (inactive) | -0.23% (inactive) | 1.86% (inactive) | 1.46% (inactive) |
| O=C1CC2(CCCC2)CC(=O)N1CCNC[C@H]1COc2ccccc2O1 | -0.99% (inactive) | -2.08% (inactive) | -0.87% (inactive) | 0.95% (inactive) | -2.14% (inactive) |
| Oc1cc(O)c(Cl)cn1 [gimeracil] | -0.94% (inactive) | 0.32% (inactive) | -0.13% (inactive) | -0.16% (inactive) | 1.36% (inactive) |
| CCCCOC(=O)c1ccccc1Nc1cccc(C(F)(F)F)c1 [ufenamate] | 2.83% (inactive) | 2.78% (inactive) | 0.41% (inactive) | 1.79% (inactive) | 0.16% (inactive) |
| COc1ccc(S(=O)(=O)Nc2nc(-c3cccc([N+](=O)[O-])c3)cs2)cc1OC | 2.08% (inactive) | 4.04% (inactive) | 7.06% (inactive) | 0.79% (inactive) | -3.82% (inactive) |
| c1ccc(C2CC2)c(OCC2=NCCN2)c1 [cirazoline] | -0.75% (inactive) | 0.31% (inactive) | -8.08% (inactive) | 0.87% (inactive) | -3.99% (inactive) |
| CCCCCC(O)CCCC(=O)O (stereo not given) | -2.76% (inactive) | -6.54% (inactive) | -3.55% (inactive) | -1.75% (inactive) | -6.15% (inactive) |
| CCNCCS(=O)(=O)NC[C@@]1(c2ccccc2)SC(NC(=O)C(C)(C)C)=NN1C(=O)C(C)(C)C [litronesib] | 2.17% (inactive) | 5.24% (inactive) | 2.46% (inactive) | 0.96% (inactive) | 0.39% (inactive) |
| CC(C)(C(=O)O)c1ccc(C(=O)CCCN2CCC(OC(c3ccccc3)c3ccccc3)CC2)cc1 [carebastine] | -2.83% (inactive) | -1.16% (inactive) | -0.91% (inactive) | -2.56% (inactive) | -0.56% (inactive) |
| O=C(Nc1ccc([N+](=O)[O-])cc1Cl)c1cc(Cl)ccc1O [niclosamide] | -0.87% (inactive) | -2.63% (inactive) | 0.39% (inactive) | 11.4% (inactive) | 4.29% (inactive) |
| Nc1ncnc2[nH]nc(Nc3ccc(F)cc3)c12 | -2.32% (inactive) | -2.2% (inactive) | -2.66% (inactive) | -0.59% (inactive) | -5.26% (inactive) |
| C=CC[C@]1(O)CC[C@H]2[C@@H]3CCC4=CC(=O)CCC4=C3C=C[C@@]21C [altrenogest] | -0.68% (inactive) | -1.12% (inactive) | -0.94% (inactive) | 0.13% (inactive) | 4.81% (inactive) |
| Cc1cc(O)cc2c1O[C@](C)(CCC[C@H](C)CCC[C@H](C)CCCC(C)C)CC2 [D-delta-tocopherol] | 1.56% (inactive) | 0.99% (inactive) | 2.25% (inactive) | 0.84% (inactive) | -0.19% (inactive) |
| COc1ccc2[nH]c(C(=O)c3ccccc3)cc2c1 | 0.63% (inactive) | 1.49% (inactive) | 0.36% (inactive) | 0.6% (inactive) | 0.07% (inactive) |
| O=C(O)c1ccc(N2N=C(Cc3ccccc3)/C(=C\c3ccc(-c4ccccc4F)o3)C2=O)cc1 | -0.59% (inactive) | 0.52% (inactive) | -1.43% (inactive) | 1.97% (inactive) | -1.44% (inactive) |
| COc1ccc2cc1Oc1ccc(cc1)C[C@H]1c3cc(c(OC)cc3CCN1C)Oc1c(OC)c(OC)cc3c1[C@H](C2)N(C)CC3 [tetrandrine] | -2.72% (inactive) | -0.14% (inactive) | -1.04% (inactive) | -2.19% (inactive) | 69.3% (active) |

Source: the supplement of paper PMC13380429
